system: VDR:RXRa (NR concentration 270 nM, RXRa partner concentration 90 nM); test: PBM binding z-score (relative to random genomic background probes); higher = stronger binding; sequences stand for … in GC…GCGATTGACAGCGTAGAATGAAGG
Description: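 Protein-binding microarray (Agilent 4x180K custom design, double-stranded 60-nt probes: 5' GC cap, 34-nt variable region, 24-nt constant primer region; full probe sequence given). Purified or IVT nuclear receptor:RXRα heterodimers (3:1 NR:RXRα, mostly 270:90 nM) or homodimers were incubated for 1 h in PBS with 2% milk and no ligand, then detected with Alexa488 antibodies. Fluorescence from o1-orientation probes (~5 replicates averaged) was converted to z-scores against 500 random hg19 background probes. Variable regions are seed direct-repeat (DR0–DR5) sites, all their single-nucleotide variants and half-site ablations.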

Sequence	PBM binding z-score
AGTCAAAGTTCAGGCCGAGGTAACGTAAAGCACG	3.01
TGTGCTAGGTCAGTTGGTCAGCTAACGAGCTGCC	-0.0889
CGTCCAAGGTCAATGCTAGGTCAGTTAAAGCATT	5.01
TCTTGTAGATCAAGCAGATTAAGAAAGCCTGAGT	0.437
CGTCAAAGTTCAAATAAGGTAACGTAAAGCACGC	4.74
TCATATAGATAAACAGGTGAAAGTCCGTAAGTTA	1.18
GCAGACCGGTGAAACGCAGGTAACTCAGGGTGGC	-0.857
GCTCTTAGTTGAAAGGGCAACCGAATGATTCTCG	0.445
TCATGTAGATCAAAGGTTAAGAAAGCCGAAGCCT	1.66
TCGAGTAGGTTAGTCGGTGCATTCAGCCAACATA	3.31
CCTGCTAGGTGATGGTCAGCTAATCTACAGTATG	-0.759
TAACCTAGGTCAGATCGGGCCAGTATACGCTATA	1.52
GCAGACAGGTGAAACGCTGGTAACTCAGGGTGGC	-0.466
AGAACGAGGGCAATTAGTTGATAGCACGGGTGGC	1.13
ACAGAAAGGTGATGAAGGTAACTCAGGCTATCAT	1.2
TGAATGAGGTTATAAGATCAGGGTACGTTGCAAA	1.79
CCTAGTTGGTCAGGAGGTCTCACACCGGATATGA	0.189
ACTTACGGGTCAACGAGGTTCTAGCACGCGTATA	6.52
CCAGACAGGTGAGAAGGTAACTCTGCCTCGATTA	-0.12
TCGAGTAGGTTAGTCGGGGCATGCAGCCAACATA	1.24

Sequence	PBM binding z-score
CCTACTGGGCCTAGGTCATTGATCAGTCAAAGCA	0.813
GCTAGCAGGCCATTTGGGTCAGTCAATGACGGGC	0.157
ATCGAAAGGTCGTGAGGTGAATATACAGAAAGGC	3.88
TGAATGAGGTTAAAGATAAGGGAACGTGGCGTCG	1.36
TAGCCTAGGGCATTGGGCCAGTATAGTACGCATC	-0.414
CCTTACGGGTCACTGGCAGGTTATAGCATTTGGA	3.81
GCTTACCGGTCAAAGGTTATAGCATGAATAGAAT	2.81
GCGACTGGGGCACAGCAGGTTACCATAAGGTTGG	-0.208
TCGAGTAGGTTAGGGGCATCCAGAATGGCGTCGA	0.536
CCTCGGAGGACATCAGGAGGTCAGAGCTGCCAGA	1.99
CCGAGTAGGTTATGGGACATTCAGGCAACGGTGA	0.258
ACTAGTTGGTCAGCTGTGGTCACACACAATTCGG	0.029
ATATGTAGGTTATATCCGGGTCATTCAGGCTATG	4.11
TCGAGTAGGTTAGTCGGGGCAATCAGCCAACATA	1.05
CAAACTAGGTCGAGGTCAAAGTCGGTTTGTGCCA	5.52
AGAACGACGGCAATGAGTTGATAGCACGGGTGGC	-0.0161
GCTGCTAGGTCAACTGATGGTCAGATAAAGCTCG	1.82
GTACCAAGGTGAATAGTTCGTTGATGAGTAGGCG	0.251
ACTATTAGTTGAGACGAGAGCAACCGATAGGTTG	0.00985
CCTCGGAGGACAGAAGGTCAGTGCTGTCCGCTTT	0.863
